The text below walks through data of PubChem BioAssay (NCI).

This is part of a sample that, as a whole, favours compounds with a hit. Of some 79,000 tested, about 15% had one in any assay. A number with no mark means an inactive call. The source made the active and inactive calls. No stated cut-off is given here; in the data, active means growth inhibition above about 70%; inactive means the rest.

This assay in a line: NCI Yeast Anticancer Drug Screen. Data for the wt2 strain (AID 169).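 Further: 0% = growth of vehicle-treated yeast cultures.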 The following applies: S. cerevisiae wt2 strain growth inhibition, hits give high values. On the procedure:
Growth inhibition of yeast strains with defined genetic alterations is measured as a screen for potential anti-cancer activity. Selected strains with alterations in DNA damage repair or cell cycle control were exposed to compounds and growth inhibition was measured relative to vehicle treated controls. The strain used in this assay is wt2

Take `CN(N=O)C(=O)Nc1ccc(C(=O)O)cc1`: the growth inhibition runs as follows: (at 1.2 µM) -3%; (at 3.7 µM) -2%; (at 11.0 µM) -1%; (at 33.0 µM) 0%; (at 100.0 µM) 6%.
As to `N#CCC(=O)N/N=C(\c1ccccc1)C(c1ccccc1)C1(O)C(=O)Nc2c(Cl)ccc(Cl)c21` (stereo not given), the growth inhibition is, setting by setting: (at 1.2 µM) 0%; (at 3.7 µM) 8%; (at 11.0 µM) -3%; (at 33.0 µM) -3%; (at 100.0 µM) 1%.
As for `O=[N+]([O-])c1ccc(/C=C\c2ccc3c(c2)OCO3)c([N+](=O)[O-])c1`, the growth inhibition reads like this: (at 1.2 µM) -2%; (at 3.7 µM) -3%; (at 11.0 µM) -1%; (at 33.0 µM) 8%; (at 100.0 µM) 66%.
Taken in the same sequence, the figures for `COc1cc2oc3ccccc3c(=O)c2cc1CSc1ccccc1N` were -1%, -2%, -2%, 3% and 7%.
Regarding `COC(=O)C(Cl)(Cl)N=Nc1c(Cl)cc(Cl)c(C)c1Cl`, the growth inhibition runs as follows: (at 1.2 µM) -3%; (at 3.7 µM) 89% (active); (at 11.0 µM) 99% (active); (at 33.0 µM) 99% (active); (at 100.0 µM) 99% (active).
On to `O=C(O)c1ccccc1C(=O)OC1CCc2ccccc2C1` (stereo not given), for which the growth inhibition (at 1.2 µM) is -4%; the growth inhibition (at 3.7 µM) is -6%; the growth inhibition (at 11.0 µM) was -9%; the growth inhibition (at 33.0 µM) was -2%; the growth inhibition (at 100.0 µM) is 25%.
On to `OC(Cc1cccc2ccccc12)CN1CCC(c2ccccc2)CC1` (stereo not given), for which the growth inhibition (at 1.2 µM) is 50%; the growth inhibition (at 3.7 µM) is 52%; the growth inhibition (at 11.0 µM) was 72% (active); the growth inhibition (at 33.0 µM) is 84% (active); the growth inhibition (at 100.0 µM) was 97% (active).
Consider `O=C(NOC(=O)c1ccc([N+](=O)[O-])cc1)c1ccc(Cl)cc1`, for which the growth inhibition (at 1.2 µM) is -47%; the growth inhibition (at 3.7 µM) was -27%; the growth inhibition (at 11.0 µM) is 11%; the growth inhibition (at 33.0 µM) was 87% (active); the growth inhibition (at 100.0 µM) was 97% (active).
